Source: PubChem (Broad Institute)
MLL AF4-AF9 inh: inhibitors of AF4 peptide binding to AF9, primary screen, biochemical, AlphaScreen, biotin-AF4 peptide, FLAG-AF9, single point; 0.47% of 350,000 active; inhibition, % at 10 µM; AID 651704, 2012; Protein AF-9 (Homo sapiens), P42568;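 active = every replicate reaching a set inhibition limit, whatever the replicate mean, cut at about 25% in these data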;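 also: 0% = plate neutral control median and 100% = total signal loss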
NSD2 inh: NSD2 histone methyltransferase inhibitors, primary screen, biochemical, AlphaScreen, single concentration, set 2 | Histone-lysine N-methyltransferase NSD2 (Homo sapiens), O96028 | NSD2 peptide methylation, 120 min | inhibition, % at 12.5 µM | 0.54% of 310,000 active; in the data active = inhibition above about 50%
Ecoli rRNA inh: reduced GFP signal of wild-type E. coli, primary screen, bacterial rRNA inhibitor project, GFP/RFP fluorescence, OD600, single point; E. coli WT GFP vs humanized-ribosome RFP mutants, 24 h; stronger effect = lower value; DMSO median 0, no signal -100; AID 720706, 2013; GFP signal change (wild-type ribosome), % (no concentration beside the values); 1.6% of 350,000 active;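 active = significant combined selectivity score with lowered wild-type GFP, culture density cut under 30%, mutant RFP and density less affected; inactive = any of these conditions unmet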
RAD52 anneal inh: RAD52 DNA annealing inhibitors, primary screen, biochemical, FRET, single point, set 2. DNA repair protein RAD52 homolog (Homo sapiens), P43351. recombinant RAD52 DNA annealing, FRET fluorescence. inhibition, % at 18.7 µM. 0.46% of 360,000 active. AID 651710, 2012;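 active = every replicate showing at least 50% inhibition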
CASP6 VEID inh: human caspase-6 inhibitors, primary screen, biochemical, VEID-R110 fluorescence, single point, set 2. AID 686996, 2013. purified caspase-6, Z-VEID-R110 cleavage fluorescence. inhibition, % at 12.5 µM. P55212. 0.53% of 350,000 active;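 active = mean inhibition across replicates at least about 35%, with every replicate also reaching that limit, limit read from the data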;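 also: 0% = median of neutral control wells and 100% = no fluorescence left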
Alpha artifact: AlphaScreen signal interference with preloaded methylated product, dose response, artefact control for NSD2 inhibitor project, biochemical, cherry-picked samples; shares compounds with NSD2 inh; AlphaScreen artifact counterscreen, preloaded methylated H4 peptide; AC35, µM (series often up to 10 µM), without a hit: top-dose activity change, negative = signal loss; 9.4% of 1,500 active; AID 1053174, 2014; call rule not given here
* marks the source's active call; other numbers are inactive results; i = inactive; / = not tested or not shown. Sampled rows, rich in hits. Any-hit rate of the full collection: about 2.5%.

SMILES	MLL AF4-AF9 inh	NSD2 inh	Ecoli rRNA inh	RAD52 anneal inh	CASP6 VEID inh	Alpha artifact
CC(C)NC(=O)Nc1ccc2c(c1)CC(=O)N(C)C[C@H](C)[C@@H](CN(C)S(C)(=O)=O)O2	/	/	1	/	/	/
CCN(CC)Cc1cc(O)c(CN(CC)CC)cc1O	11	100*	16	-73	19	1%
Cc1ccc(S(=O)(=O)Nc2ccc3c(c2)C(=O)N([C@H](C)CO)C[C@@H](C)[C@H](CN(C)C(=O)CCC(F)(F)F)OCCCC[C@@H](C)O3)cc1	0	/	2	16	2	/
CNCc1ccccc1OCc1ccc(F)cc1	0	60*	15	-3	2	-4%
COc1ccc(OC)c(NCc2nnc(-c3ccccc3)o2)c1	10	6	2	-8	0	/
Cc1c(NC(=O)CN2C(=O)C(=O)c3ccccc32)c(=O)n(-c2ccccc2)n1C	-6	56*	6	-24	0	-3%
COc1cc(/C=C2\C(=O)ON=C2c2ccccc2)cc(Cl)c1O	1	64*	-3	-391	1	-6%
CC(C)C#Cc1cnc2c(c1)C(=O)N([C@H](C)CO)C[C@H](C)[C@H](CN(C)C(=O)C1CCC1)O2	-4	/	6	15	-2	/
CN(C)CCCNC(=O)/C(=C\c1ccc(-c2cccc([N+](=O)[O-])c2)o1)NC(=O)c1ccccc1	12	7	12	49	-13	/
C[C@H](CO)N1C[C@H](C)[C@H](CN(C)S(=O)(=O)c2cccs2)OCCCC[C@H](C)Oc2ccc(NS(=O)(=O)c3ccccc3)cc2C1=O	-2	/	-3	-41	1	/
COCCNc1nc2cc(-c3ccccc3)sc2c(=O)n1C	-13	-1	1	-5	0	/
Cc1noc(C)c1S(=O)(=O)N(C)C[C@@H]1OCCCC[C@@H](C)Oc2ccc(NS(=O)(=O)c3ccc(Cl)cc3)cc2C(=O)N([C@H](C)CO)C[C@H]1C	4	/	0	-11	0	/
Cc1cccc(NC(=S)N2CCN(C(=O)c3ccco3)CC2)c1C	-1	-6	-13	-7	/	/
O=C1C=C(NCc2ccccc2)c2ccccc2C1=O	0	140*	-11	-11	80*	-2%
CC(=O)N=Cc1c(C)c(C#N)c(=O)n(C)c1O	0	101*	24	-74	31	-5%
Cc1ccc(CC(=O)Nc2nncs2)cc1	/	57*	/	/	/	2%
CS(=O)(=O)N(CC(=O)NCc1ccc2c(c1)OCO2)c1cccc(Cl)c1	0	106*	-5	-8	0	-2%
COCCNC(=O)CN(C(=O)CCC(=O)Nc1nccs1)c1ccc2c(c1)OCO2	-1	67*	9	-7	-2	-3%
O=C(C[C@@H]1C=C[C@@H](NC(=O)c2ccccc2)[C@H](CO)O1)Nc1ccc(-c2ccccc2)cc1	-1	/	-5	0	-1	/
NC1=C(Br)C(=O)c2ccccc2C1=O	3	57*	/	-10	75*	-4%
N#C[C@H]1[C@H](c2ccccc2C2=CCCC2)[C@@H](CO)N1C(=O)C1CC1	0	/	-4	-8	2	/
CC1(C)Cc2c(c(-c3ccco3)[nH]c(=O)c2C#N)CS1	/	94*	/	/	/	0%
Cc1cccc(S(=O)(=O)N2C[C@@H]3N[C@H](C2)C3c2ccc(-c3cccnc3)cc2)c1 (some centres undefined)	1	/	0	-11	1	/
O=C(CC(=O)Nc1ccccc1[N+](=O)[O-])Nc1ccccc1[N+](=O)[O-]	-2	-2	-15	-18	1	/
O=C(Nc1ccc(Cl)cc1)c1sccc1-n1cccc1	2	-4	6	-6	1	/
SMILES	MLL AF4-AF9 inh	NSD2 inh	Ecoli rRNA inh	RAD52 anneal inh	CASP6 VEID inh	Alpha artifact
O=C(C[C@@H]1C[C@H]2c3cc(NC(=O)NC4CCCC4)ccc3O[C@H]2[C@@H](CO)O1)NCc1ccccc1F	0	/	3	-9	1	/
Cc1cccc(CC2CC(=O)N(c3nc4ccccc4s3)C2=O)c1 (centres undefined)	-2	5	-8	-6	3	/
CO[C@@H]1CN(C)C(=O)c2cc(NC(C)=O)ccc2OC[C@H](C)N(C(=O)CC2CC2)C[C@H]1C	-2	/	1	-3	-2	/
CC(C)C[C@H]1COCc2cn(nn2)CC[C@H](Cc2ccccc2)C(=O)N1	-1	/	2	4	-2	/
CCC(C)c1ccccc1O (centres undefined)	/	/	0	-9	-7	/
Cc1[nH]n(-c2ccccc2)c(=O)c1N=Nc1ccc(C(=O)O)cc1	-22	11	3	-17	1	/
O=C(NC[C@@H]1CC[C@@H]2[C@@H](CN2Cc2cc(-c3ccccc3)on2)O1)c1ccc2c(c1)OCO2	-2	/	/	-9	0	/
COc1cccc(NC(=O)N2CC(=O)N3[C@H](C2)[C@@H](c2ccc(C4=CCCC4)cc2)[C@@H]3CO)c1	-1	/	-12	-2	0	/
CN(C)CCC(=O)c1ccc(F)cc1	-3	4	3	2	-3	/
COc1cc(/C=C2\C(=N)N3N=C(S(C)(=O)=O)SC3=NC2=O)ccc1OC(=O)c1cccs1	4	62*	-20	-19	43*	-7%
O=C1C=CC(=O)c2c(O)c(N3CCN(CCOCCO)CC3)c(Br)c(O)c21	19	81*	/	43	97*	-8%
C[C@H]1CN([C@@H](C)CO)C(=O)c2cc(NC(=O)CCCN(C)C)ccc2O[C@H]1CN(C)S(=O)(=O)c1cccs1	0	/	3	-6	-1	/
CCC(=O)Nc1ccc2c(c1)OC[C@H](C)N(C(=O)CC)C[C@@H](C)[C@H](OC)CN(C)C2=O	/	/	4	/	/	/
CC(C)NC(=O)N[C@H]1CC[C@@H](CC(=O)NCCN2CCCC2)O[C@H]1CO	0	/	-1	-16	-16	/
C/C(=N\NC(=O)CSc1nc2ccccc2o1)c1ccc(O)cc1	-3	51*	13	-12	1	-5%
Cc1ccc(-n2c(C)c(C)c3c(N)ncnc32)cc1	13	67*	-7	2	0	-7%
COC(=O)c1cccc(-c2ccc(C(c3c(C)[nH][nH]c3=O)c3c(C)[nH][nH]c3=O)o2)c1	0	107*	3	-28	16	-5%
Oc1ccc(C2=Nn3c(nnc3-c3ccco3)SC2)cc1O	/	62*	/	/	/	-23%
CC(=O)Nc1ccc(NC(=O)C2(C)Cc3c(-c4ccc5c(c4)OCO5)ccnc3O2)cc1 (centres undefined)	-1	-1	-3	-1	-2	/
CC(=O)c1ccc(S(=O)(=O)Nc2cccc(-n3cnnn3)c2)cc1	1	115*	2	-14	56*	-13%
C=CC[C@]1(C(=O)NCc2ccccc2)COC(c2ccc(OCCCO)cc2)=N1	-1	/	/	4	0	/
Cc1cccc(-n2c(Cn3nc(C)c([N+](=O)[O-])c3C)n[nH]c2=S)c1	/	125*	/	/	/	2%
COc1ccccc1N=Nc1ccc(O)c2ncccc12	72*	94*	-8	-59	54*	-13%
